Data reported in PubChem BioAssay (EPA / NIEHS).
Where “and” joins values, the source holds several entries; their conditions need not be identical. Equal values may be shown once. Results filed as inconclusive are left out. More than one record can exist for a structure, and the calls need not agree. Calls of active or inactive are those of the source. How the source made its calls, unless noted: active means hit-call score of the fitted dose curve at least 0.9, where 1 is the maximum; inconclusive means response in the unintended direction; inactive means score below 0.9.

How the values were obtained:
[1] = read-out: Thyroid Hormone Responsive (THRSP), THRSP (gene 7069); assay: LTEA_HepaRG_THRSP: Life Technologies and Expression Analysis (LTEA) Assay for Thyroid Hormone Responsive (THRSP) using HepaRG (AID 2283536; active means hit-call score of the fitted dose curve at least 0.9, where 1 is the maximum; inactive means score below 0.9); conditions: mRNA level, 48 h; actives raise or lower the signal
Method in brief: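 Differentiated HepaRG cells treated 48 h in serum-free induction medium with 8 half-log concentrations up to 100 uM (0.5% DMSO), duplicates. THRSP mRNA by TaqMan qRT-PCR normalised to ACTB, GAPDH, POLR2A; bidirectional fit versus DMSO.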

[2] = read-out: Cellular tumor antigen p53 (Homo sapiens) (UniProt P04637); assay: LTEA_HepaRG_TP53: Life Technologies and Expression Analysis (LTEA) Assay for Tumor Protein P53 (TP53) using HepaRG (AID 2283537; active means hit-call score of the fitted dose curve at least 0.9, where 1 is the maximum; inactive means score below 0.9); conditions: mRNA level, 48 h; actives raise or lower the signal
Method in brief: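 TP53 transcript measured by qRT-PCR, normalized to three housekeeping genes, after 48 h treatment of human HepaRG cultures with chemicals from 100 uM downward in half-log steps (0.5% DMSO vehicle, serum-free induction medium). Up- or down-regulation fitted against DMSO.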

[3] = read-out: UDP glucuronosyltransferase (UGT1A1), UGT1A1 (gene 54658); assay: LTEA_HepaRG_UGT1A1: Life Technologies and Expression Analysis (LTEA) Assay for UDP glucuronosyltransferase (UGT1A1) using HepaRG (AID 2283538; active means hit-call score of the fitted dose curve at least 0.9, where 1 is the maximum; inactive means score below 0.9); conditions: mRNA level, 48 h; actives raise or lower the signal
Method in brief: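 Readout is UGT1A1 transcript level by qRT-PCR, normalized to three housekeeping genes, after 48 h chemical treatment of HepaRG cells. Concentrations ran from 100 uM down in half-log steps with 0.5% DMSO, and gain or loss relative to DMSO was fitted.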

[4] = read-out: UDP glucuronosyltransferase (UGT1A6), UGT1A6 (gene 54578); assay: LTEA_HepaRG_UGT1A6: Life Technologies and Expression Analysis (LTEA) Assay for UDP glucuronosyltransferase (UGT1A6) using HepaRG (AID 2283539; active means hit-call score of the fitted dose curve at least 0.9, where 1 is the maximum; inactive means score below 0.9); conditions: mRNA level, 48 h; actives raise or lower the signal
Method in brief: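 Endpoint is UGT1A6 transcript induction or loss in a human liver cell line, quantified by TaqMan qRT-PCR 48 h after dosing. Concentrations ran from 100 uM downward in half-log steps in 0.5% DMSO; activity was fitted in both directions versus vehicle.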

[5] = read-out: X-box binding protein 1 (XBP1), XBP1 (gene 7494); assay: LTEA_HepaRG_XBP1: Life Technologies and Expression Analysis (LTEA) Assay for X-box binding protein 1 (XBP1) using HepaRG (AID 2283540; active means hit-call score of the fitted dose curve at least 0.9, where 1 is the maximum; inactive means score below 0.9); conditions: mRNA level, 48 h; actives raise or lower the signal
Method in brief: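 Human HepaRG monolayers receive test chemical for 48 h across an eight-point half-log series starting at 100 uM. XBP1 mRNA gain or loss is scored against DMSO by qRT-PCR.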

[6] = TOX21_p53_BLA_p2_viability: Viability Assessment in the Tox21 HCT-116 p53 Agonism Beta-lactamase Assay, Phase 2 (AID 2283591);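 further: actives lower the ATP signal meaning cytotoxicity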
Method in brief: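 HCT116 p53-bla cells, 4000/well, dosed after 5 h plating (217-fold dilution of DMSO stocks) and incubated 16 h at 37C. Viability taken as cellular ATP by CellTiter-Glo luminescence after 30 min RT; signal loss marks cytotoxicity.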

[7] = biological target: Cellular tumor antigen p53 (Homo sapiens) (UniProt P04637); assay: TOX21_p53_BLA_p2_ratio: Tox21 HCT-116 p53 Agonism Beta-lactamase Assay, Ratio, Phase 2 (AID 2283592)
Cellular tumor antigen p53 (Homo sapiens), sequence (P04637 whole entry, looked up): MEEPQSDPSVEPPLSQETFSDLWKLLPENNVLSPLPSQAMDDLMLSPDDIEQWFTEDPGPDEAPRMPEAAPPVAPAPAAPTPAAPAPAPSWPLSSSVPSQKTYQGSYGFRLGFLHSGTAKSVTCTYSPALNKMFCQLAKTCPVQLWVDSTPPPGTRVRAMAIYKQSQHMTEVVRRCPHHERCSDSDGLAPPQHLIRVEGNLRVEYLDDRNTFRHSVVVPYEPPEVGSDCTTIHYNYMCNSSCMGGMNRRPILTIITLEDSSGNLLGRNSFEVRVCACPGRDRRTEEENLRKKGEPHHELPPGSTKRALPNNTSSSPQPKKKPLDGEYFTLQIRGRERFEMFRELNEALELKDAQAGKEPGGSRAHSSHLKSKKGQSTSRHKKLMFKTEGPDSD
Method in brief: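 An inducible beta-lactamase reporter in HCT116 cells signals p53 pathway activation. After 16 h chemical exposure at 37C, cells load CCF4-AM substrate for 2 h at room temperature; activity is the cleaved/uncleaved emission ratio relative to DMSO.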

[8] = TOX21_p53_BLA_p3_viability: Viability Assessment in the Tox21 HCT-116 p53 Agonism Beta-lactamase Assay, Phase 3 (AID 2283593);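 further: cells exposed to compound for 16 h before reading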
Method in brief: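 HCT116 cells, 4000/well, dosed 5 h after plating by pin transfer (217-fold dilution from DMSO stock) and incubated 16 h at 37C, 5% CO2. Viability read as ATP luminescence with CellTiter-Glo after 30 min at room temperature.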

[9] = biological target: Cellular tumor antigen p53 (Homo sapiens) (UniProt P04637); assay: TOX21_p53_BLA_p3_ratio: Tox21 HCT-116 p53 Agonism Beta-lactamase Assay, Ratio, Phase 3 (AID 2283596)
Method in brief: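 HCT116 p53-bla cells (4000/well) given compound in DMSO (217-fold dilution) after 5 h, incubated 16 h at 37C. CCF4-AM substrate 2 h at room temperature; 460/530 nm emission ratio, gain fitted against DMSO.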

[10] = TOX21_p53_BLA_p4_viability: Viability Assessment in the Tox21 HCT-116 p53 Agonism Beta-lactamase Assay, Phase 4 (AID 2283597);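 further: hits lower the luminescence signal meaning cytotoxicity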
Method in brief: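 Compound exposure of HCT116 cells lasts 16 h at 37C, 5% CO2, with DMSO stocks diluted 217-fold. Cellular ATP is then quantified by CellTiter-Glo luminescence after 30 min at room temperature.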

[11] = biological target: Cellular tumor antigen p53 (Homo sapiens) (UniProt P04637); assay: TOX21_p53_BLA_p5_ratio: Tox21 HCT-116 p53 Agonism Beta-lactamase Assay, Ratio, Phase 5 (AID 2283599)
Method in brief: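 HCT-116 p53-bla cells (4000/well) plated 5 h, dosed with compound (217-fold DMSO dilution) for 16 h at 37 C; CCF4-AM substrate 2 h at room temperature. Activity is the 460/530 nm emission ratio (405 nm excitation), fitted in gain-of-signal direction versus DMSO.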

[12] = TOX21_p53_BLA_p5_viability: Viability Assessment in the Tox21 HCT-116 p53 Agonism Beta-lactamase Assay, Phase 5 (AID 2283600)
Method in brief: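 Counter-readout for cytotoxicity: ATP-dependent luminescence from CellTiter-Glo, read in the beta-lactamase wells after 30 min at RT, following a 16 h compound exposure at 37C.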

[13] = biological target: Cellular tumor antigen p53 (Homo sapiens) (UniProt P04637); assay: TOX21_p53_BLA_p4_ratio: Tox21 HCT-116 p53 Agonism Beta-lactamase Assay, Ratio, Phase 4 (AID 2283601)
Method in brief: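 HCT-116 p53 beta-lactamase reporter cells (4000/well) preincubated 5 h, then compound (217-fold dilution of DMSO stock) for 16 h at 37C. CCF4-AM substrate added 2 h at room temperature; 460/530 nm emission ratio fitted upward versus DMSO.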

[14] = Tanguay_ZF_120hpf_MORT_legacy: (Legacy) Oregon State University Tanguay Lab 120 Hour Post-fertilization zebrafish Assay for Mortality (AID 2283633);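 on AC50: fitted as increase in binary mortality versus DMSO negative control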
Method in brief: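 Mortality endpoint from a multiplexed whole-embryo zebrafish screen. Dechorionated wild-type embryos received compound at 6 hpf and remained under static exposure at 28C until 120 hpf, with death noted as a present/absent call.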

[15] = Tanguay_ZF_120hpf_SNOU_legacy: (Legacy) Oregon State University Tanguay Lab 120 Hour Post-fertilization zebrafish Assay for Snout Malformation (AID 2283637)
Method in brief: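 Dechorionated tropical 5D wild-type zebrafish embryos exposed statically from 6 to 120 hpf at 28C, one per well, in 0.64% DMSO. Snout malformation scored as present/absent by brightfield at 120 hpf; dead embryos not scored.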

[16] = Tanguay_ZF_120hpf_JAW_legacy: (Legacy) Oregon State University Tanguay Lab 120 Hour Post-fertilization zebrafish Assay for Jaw Malformation (AID 2283638)
Method in brief: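 Static waterborne exposure of dechorionated wild-type (Tropical 5D) zebrafish from 6 to 120 hpf at 28C, 0.64% DMSO vehicle; 5uM trimethyltin chloride served as positive control. Jaw morphology recorded as binary at 120 hpf.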

[17] = Tanguay_ZF_120hpf_OTIC_legacy: (Legacy) Oregon State University Tanguay Lab 120 Hour Post-fertilization zebrafish Assay for Otic Vesicle Malformation (AID 2283639)
Method in brief: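 Embryos from 5D wild-type adults exposed in plates; DMSO 0.64% v/v final. Sealed, light-protected, 28C, static to 120 hpf. Otic vesicle malformation recorded as binary endpoint; gain-of-signal fitted vs DMSO.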

[18] = Tanguay_ZF_120hpf_PE_legacy: (Legacy) Oregon State University Tanguay Lab 120 Hour Post-fertilization zebrafish Assay for Pericardial Edema (AID 2283640)
Method in brief: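 Read-out is the presence or absence of pericardial edema at 120 hpf under brightfield, with gain of signal fitted against DMSO controls. Larvae (5D wild-type) were statically exposed at 28C with 0.64% final DMSO.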

[19] = ATG_XTT_Cytotoxicity: Cytotoxicity Assessment in the Attagene TRANS-FACTORIAL HepG2 Assay (AID 2283584)
Method in brief: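 Transfect HepG2 with GAL4-UAS reporter units, dose compound, incubate 24 h, then measure viable cell number by XTT. Fit concentration response against DMSO baseline.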

[20] = Tanguay_ZF_120hpf_AXIS_legacy: (Legacy) Oregon State University Tanguay Lab 120 Hour Post-fertilization zebrafish Assay for Body Axis Malformation (AID 2283635)
Method in brief: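 Static 6–120 hpf chemical exposure of dechorionated wild-type 5D zebrafish, one per well at 28C; morphology endpoint scored binary at 120 hpf relative to DMSO control.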

Measured: AC50

CC(C)(c1ccccc1)c1ccc(O)c(C(C)(C)c2ccccc2)c1
active: [1] 12.7 µM | [3] 12.2 µM | [6] 11.4 µM and 20.3 µM | [7] 43.2 µM and 46.9 µM | [8] 40.5 µM and 53.8 µM | [9] 80.6 µM and 83.7 µM | [10] 12.1 µM and 16.6 µM | [11] 73.6 µM and 51.9 µM | [12] 39.1 µM and 24.3 µM | [13] 37.5 µM and 29 µM
inactive: [2] | [4] | [5] | [14] | [15] | [16] | [17] | [18]

NC(=O)O
not listed: [6] | [8] | [9] | [10] | [17] | [20]
inactive: all other assays above

CCC(C)(C)c1ccc(O)c(C(C)(C)CC)c1
active: [6] 46.1 µM and 45.7 µM | [7] 72.7 µM and 66.4 µM | [9] 79.3 µM and 85.5 µM | [10] 23 µM and 53.5 µM | [11] 22.9 µM and 70.8 µM | [12] 22.2 µM and 45.7 µM | [13] 54.3 µM
not listed: [8]
inactive: all other assays above

CCCCCCCCc1ccc(O)cc1
active: [2] 0.418 µM | [3] 70.1 µM
inactive: all other assays above

CC(=O)C=C(C)C
inactive: [19]

O=C(O)C(Cl)(Cl)Cl
active: [4] 9.92 µM
inactive: [1] | [2] | [3] | [4] | [5] | [19] | [6] | [7] | [8] | [9] | [10] | [11] | [12] | [13] | [14] | [20] | [15] | [16] | [17] | [18]

CC1(C)Cc2cccc(O)c2O1
inactive: [19]

O=C(O)C(F)(F)C(F)(F)C(F)(F)C(F)(F)C(F)(F)C(F)(F)F
not listed: [6] | [7] | [8] | [9] | [12] | [13] | [15]
inactive: all other assays above

ClC1(Cl)C2(Cl)C3(Cl)C4(Cl)C(Cl)(Cl)C5(Cl)C3(Cl)C1(Cl)C5(Cl)C24Cl (stereo not drawn)
not listed: [6] | [9] | [11]
inactive: all other assays above

ClCC(Cl)CCl
inactive: all assays above

Oc1cccc2cccnc12
active: [14] 27.2 µM
not listed: [7] | [9] | [11] | [13]
inactive: all other assays above

C=CCc1ccc(OC)cc1
inactive: [19]

CN(C)N=O
not listed: [6] | [7] | [20]
inactive: all other assays above

C[C@@H]1C[C@@H]([C@H](O)CC2CC(=O)NC(=O)C2)C(=O)[C@@H](C)C1
inactive: [19] | [6] | [7] | [9] | [10] | [11] | [12] | [13] | [20] | [16] | [17] | [18]
active: [1] 7.51 µM | [2] 12 µM | [3] 36.2 µM | [4] 39.6 µM | [5] 16.7 µM | [7] 13.5 µM | [10] 1.92 µM | [14] 43.2 µM
